# ELG1 DNA repair – inhibitors of ELG1-dependent DNA repair in HEK293T cells. HEK293T ELG1-luciferase reporter, luminescence, 16 h; DNA damage induced by 5-fluorouridine. Potency, µM (titrated, usually from 46.1 µM), most hits filed as inhibitors. actives 2.3% (n = 330,000). AID 504467; note: nearly all actives have a fitted effect of over 55% in size
#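 Overnight (16 hr) co-exposure of 2,000 cells/well to 5-fluorouridine and compound at 37 °C preceded detection. Luciferase was quantified via ONE-Glo luminescence; loss of signal denotes inhibition.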
# Rab9 prom act – activators of Rab9 promoter; Potency, µM (doses to about 9.22 µM), usual class: activators; Huh7 Rab9 promoter-luciferase reporter, luminescence, 24 h; actives 2.8% (n = 320,000); note: nearly all actives have a fitted effect of over 60% in size
#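 Luminescence read-out: Huh7 cells stably expressing Rab9-luciferase, treated 24 h with compound at 37 °C, then lysed with luciferase reagent for 10 min at ambient before reading.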
# FLuc counter – inhibits or activates purified firefly luciferase, miR-21 counter-screen | P08659 | purified FLuc, Km substrates, luminescence inhibition | AID 588342 | Potency, µM (doses to about 57.5 µM), most hits filed as inhibitors | actives 6.9% (n = 360,000); note: nearly all actives have a fitted effect of over 55% in size
# Target sequence (P08659 whole entry, looked up): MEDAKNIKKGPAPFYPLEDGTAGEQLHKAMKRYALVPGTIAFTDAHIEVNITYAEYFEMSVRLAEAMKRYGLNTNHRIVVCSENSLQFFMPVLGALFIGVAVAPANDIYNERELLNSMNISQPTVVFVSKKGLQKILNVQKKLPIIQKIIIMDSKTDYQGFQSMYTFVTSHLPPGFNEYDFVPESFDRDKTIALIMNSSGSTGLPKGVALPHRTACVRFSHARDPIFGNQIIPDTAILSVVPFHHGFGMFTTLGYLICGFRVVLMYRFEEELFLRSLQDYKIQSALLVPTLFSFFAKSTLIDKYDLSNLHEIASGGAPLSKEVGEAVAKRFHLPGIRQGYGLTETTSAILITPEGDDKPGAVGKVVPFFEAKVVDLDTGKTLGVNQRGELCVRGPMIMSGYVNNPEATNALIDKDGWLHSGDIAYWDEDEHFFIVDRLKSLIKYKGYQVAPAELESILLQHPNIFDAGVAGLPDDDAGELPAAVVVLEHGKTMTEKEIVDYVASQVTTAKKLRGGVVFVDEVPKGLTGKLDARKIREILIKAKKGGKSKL
#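 Purified P. pyralis luciferase, 10 nM final, with Km-level 10 uM D-luciferin and 10 uM ATP in 50 mM Tris acetate pH 7.5, 10 mM Mg acetate, 0.01% Tween-20, 0.05% BSA; 6-point qHTS titration about 60 µM downward; luminescence read.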
# NPC1 promoter act – NPC1 promoter activation; AID 485313; actives 2.4% (n = 320,000); Huh7 NPC1 promoter luciferase reporter, 24 h; Potency, µM (highest dose often 9.22 µM), hits mostly activators; note: nearly all actives have a fitted effect of over 60% in size
#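 Stable NPC1-promoter luciferase Huh7 line; cpd (DMSO) 24 h, 37 °C, 5% CO2; Amplite luciferase reagent 10 min RT; luminescence readout. qHTS format.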
# SMN2 splice enh – enhancers of SMN2 splice variant expression; AID 1458; Potency, µM (titrated, usually from 46.1 µM), hits mostly activators; actives 2.8% (n = 210,000); HEK293 SMN2-luciferase splicing reporter, luminescence, 30-36 h; note: nearly all actives have a fitted effect of over 55% in size
#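 HEK293 cells carry an SMN2 minigene-luciferase reporter in which exon 7 inclusion puts luciferase in frame. Cells were seeded at 2000 cells/well, attached for 10-12 hours, then exposed to compounds for 30-36 hours at 37C before ONE-Glo luminescence.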
# ELG1 genotox – inducers of genotoxicity in HEK293T ELG1-luciferase cells | HEK293T ELG1-luciferase reporter, luminescence, 16 h | Potency, µM (series often up to 46 µM), most hits filed as activators | actives 1.3% (n = 330,000); note: nearly all actives have a fitted effect of over 60% in size
#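 16 hr compound incubation (37 °C, 5% CO2) of HEK293T cells carrying luciferase-tagged ELG1; luciferase then measured by ONE-Glo luminescence after 30 min at RT.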
# A number is an active result; . = inactive; ? = inconclusive; / = not tested or not shown; [ ] = another dose, or the depositor's remark. Hits are enriched below; roughly 9.2% of the tested compounds scored in any of these assays. Calls come from the whole dose curve; as a rule, active = well fitted curve in the direction sought with a large enough effect; inconclusive = small, poorly fitted or top-dose-only effect, or another doubt; inactive = no such curve, though single readings can be large; an effect the other way counts as inactive or inconclusive.
SMILES,ELG1 DNA repair,Rab9 prom act,FLuc counter,NPC1 promoter act,SMN2 splice enh,ELG1 genotox
CCN(CC)CCOC(=O)c1ccc(NC(=O)c2cc3c(s2)-c2ccccc2OC3)cc1,/,/,.,/,.,/
COc1ccc(-c2csc(N=C(N)N)n2)cc1,?,?,15µM,?,.,?
O=C(Nc1ccc(NC(=O)c2cc3ccccc3o2)cc1)c1ccccc1,/,/,.,/,.,/
CC(C)c1ccc(N=Cc2c(O)c3ccccc3oc2=O)cc1,?,.,0.38µM,.,/,.
CCSC1=NC2(CCN(C(=O)NC3CCCCC3)CC2)N=C1c1ccc(Cl)cc1,/,/,.,/,/,/
COc1ccc(NC(=O)Nc2cccnc2)cc1,?,.,17µM,.,.,.
Cc1ccc(C)c(OC(=O)CSc2nnc(CNC(=O)c3ccccc3)o2)c1,/,/,.,/,/,/
O=C(O)c1ccc(NC(=O)c2ccccc2NC(=O)c2ccccc2Br)cc1,.,.,16.9µM,.,/,.
Cc1cccc(N2CCN(CCCNC(=O)c3sc4ncccc4c3-n3cccc3)CC2C)c1 (stereo unspecified),/,/,.,/,/,/
O=C(N/N=C/c1c[nH]c2ccccc12)c1ccccc1Cl,?,.[1.84 µM],?,.,/,.
O=C(NCc1ccccc1)c1cccc(NC(=O)c2ccco2)c1,.,.,.,.,.,.
CCOc1ccc(C(=O)NC(C)CCc2ccccc2)cc1 (stereo unspecified),?,.,.,.,/,.
CC(C)C[C@H](NC(=O)c1nc[nH]c1C(=O)NCc1ccc(CNC(=O)OC(C)(C)C)cc1)C(=O)OC(C)(C)C,?,.,.,.,/,.
COc1cc2c(cc1OC)CN(S(=O)(=O)c1ccc3c(c1)OCCO3)CC2,.,.,.,.,.,.
C=CCn1c(NCc2ccc(OC)cc2)nc2ccccc21,?,.,?,.,/,.
N/C(=N\OC(=O)c1cccc([N+](=O)[O-])c1)c1ccccn1,?,3.5µM,5.4µM,?,14µM,.
Cc1c(C(=O)OCC(=O)N2CC(C)CC(C)C2)oc2ccccc12 (stereo unspecified),.,.,.,.,/,.
O=C(N/N=C/c1cccnc1)c1ccc2c(c1)OCO2,?,?,8.5µM,?,/,?
CC(C)Sc1nnc(Nc2ccccc2)s1,?,2µM,15µM,4µM,.,?
CCOC(=O)N1CCC(NC(=O)c2ccc3c(c2)sc2nc(-c4ccccc4)cn23)CC1,.,.,?,?,.,.
CCCCSCCCNC(=O)c1cc(-c2cccnc2)nc2ccc(S(=O)(=O)N3CCC(C)CC3)cc12,/,/,.,/,/,/
CCOc1ccc(NS(=O)(=O)c2coc(C(N)=O)c2)cc1,.,.,.,.,/,.
COc1ccc(/C=N/NC(=S)Nc2cc(S(=O)(=O)N3CCOCC3)ccc2N2CCOCC2)cc1O,7.31µM,.,?,.,.,.
O=C(CC(Nc1cccc(Cl)c1Cl)C(=O)O)c1ccccc1 (stereo unspecified),.,.,?,.,.,?
COc1ccc(NS(=O)(=O)c2ccc(-c3cnc(C4CC4)o3)cc2)cc1OC,1.83µM,.,.,.,/,.
SMILES,ELG1 DNA repair,Rab9 prom act,FLuc counter,NPC1 promoter act,SMN2 splice enh,ELG1 genotox
COc1ccccc1Nc1nc(C)cs1,?,.,27µM,.,?,.
CC(C)N=C1NN=C(c2ccc(Cl)c(Cl)c2)CS1,?,0.355µM,3.38µM,1.41µM,5.01µM,2.06µM
COc1ccc(C2C(C(=O)c3cccs3)=C(O)C(=O)N2Cc2cccnc2)cc1OC (stereo unspecified),?,?,19µM,?,/,?
O=C(O)c1ccc(N=Nc2c(O)[nH]c3ccccc23)cc1,?,?,0.43µM,0.1µM,/,?
CCc1cccc(C)c1NC(=O)CCCn1c(C)c2cnn(-c3ccccc3)c(=O)c2c1C,/,/,.,/,.,/
CC(=O)Nc1ccc(S(=O)(=O)N(CC(=O)NC2CC2)Cc2ccccc2)cc1,.,/,/,/,/,.
Cc1ccc(C(=O)COC(=O)c2cccc(NC(=O)c3ccc(Cl)cc3Cl)c2)cc1,/,/,0.85µM,/,?,/
Cc1ccc(N=Cc2ccc(N(C)C)cc2)cc1,.,.,?,.,.,.
COC(=O)C(Cc1ccccc1)NC(=O)CNC(=O)c1ccc(Br)cc1 (stereo unspecified),.,.,.,.,/,.
CC(C)(CN)CN,/,/,/,/,.[9.22 µM],/
COc1cc(/C=C2\NC(=S)N(C)C2=O)ccc1O,.,.,.,.,.,.
CCOC(=O)c1sc(-c2ccc(F)cc2)cc1N,?,2.5µM,9.5µM,?,?,14µM
Cc1ccccc1OCC(=O)Nc1nnc(SCc2cc(=O)n3cccc(C)c3n2)s1,/,/,.,/,/,/
COc1ccc(NC(=O)CSc2nc3nc(C)c(Cc4ccc(C)cc4)c(C)n3n2)cc1OC,/,/,.,/,/,/
O=C(Nc1cccc(-c2csc(Nc3ccc(Cl)cc3)n2)c1)c1cccc(C(F)(F)F)c1,9.2µM,.,.,.,/,.
COc1ccc(-c2cc(=O)oc3c(C)c(OC(C)C(C)=O)ccc23)cc1 (stereo unspecified),.,.,.,.,/,.
Cc1ccc(NC(=O)Cc2ccc(Cl)cc2)cc1S(=O)(=O)N1CCCCCC1,11µM,.,.,.,/,.
CCOC(=O)c1c(C=O)c(C)n(Cc2ccc(Cl)cc2)c1C,?,.,.,.,/,.
CC(=O)Oc1ccc(N2C(=O)c3cccc4c([N+](=O)[O-])ccc(c34)C2=O)cc1,18.3µM,.,.,.,/,.
O=C(N/N=C/c1ccccc1O)NC12CC3CC(CC(C3)C1)C2,?,6.31µM,21.3µM,?,/,?
Cc1cc(NC(=O)CSc2nnc(CNC(=O)c3ccc(F)cc3)o2)no1,.,.,.,.,/,.
COc1ccc(/C=C/C(=O)NC(=S)Nc2ccc(N3CCN(C(C)=O)CC3)cc2)cc1,.,.,.,.,/,.
Cc1ccc(O)c(C(=O)c2cnn(C(=O)COc3ccc(Cl)cc3)c2)c1,16µM,.,.,.,.,.
Cc1onc(-c2c(Cl)cccc2Cl)c1C(=O)OCC(=O)c1ccccc1,.,.,.,.,/,.
CN(CC(=O)NC1CC1)S(=O)(=O)c1cc(Cl)ccc1Cl,.,.,.,.,/,.
SMILES,ELG1 DNA repair,Rab9 prom act,FLuc counter,NPC1 promoter act,SMN2 splice enh,ELG1 genotox
Fc1ccc2nc3c(nc2c1)CCCC3,.,.,.,.,/,.
CCOc1ccc(C(=O)Nc2ccc(-c3nc4ccccc4s3)c(C)c2)cc1OCC,/,/,.,/,/,/
O=c1c2ccccc2nc2c3ccccc3c(NCCO)nn12,.,.,.,.,.,.
O=C(Nc1ccc(F)cc1)Nc1ccccc1N1CCCCC1,13µM,.,.,.,/,.
Cc1onc(-c2c(Cl)cccc2Cl)c1C(=O)c1c[nH]c(C(=O)NCC2CCCO2)c1 (stereo unspecified),18µM,.,.,.,.,.
CN(CC(=O)Nc1ccccc1C(F)(F)F)C(=O)CC1OC(=O)c2ccccc21 (stereo unspecified),.,.,.,.,/,.
Cc1ccc(CN(c2ccc(C(=O)N3CCc4ccccc4C3)cc2)S(C)(=O)=O)cc1,16µM,.,.,.,.,.
COc1ccc(-c2csc(NC(=O)Cc3ccccc3F)n2)cc1OC,16µM,.,?,.,/,.
Cc1ccc(C)c(N2CCN(S(=O)(=O)c3cc4c(cc3Cl)NC(=O)CO4)CC2)c1,.,.,.,.,/,.
CCOC(=O)c1sc(=NC(=O)c2cccc(Br)c2)n(C)c1C,?,4.5µM,.,?,/,?
